Experiment [1] is described as follows: ATG_ISRE_CIS: Attagene CIS-FACTORIAL HepG2 Assay for human Interferon Regulatory Factor 1 (IRF1) binding to an Interferon-Stimulated Response Element (ISRE) (AID 2282948). To be noted: HepG2 ISRE cis-reporter (Attagene), mRNA transcription readout; actives raise or lower the signal. The gist of the method:
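Cell-based cis-reporter assay; HepG2; 24 h exposure; reporter mRNA by RT-PCR plus capillary electrophoresis fluorescence; activity in either direction scored relative to DMSO.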

A short description of experiment [2]: ATG_M_32_CIS: Attagene CIS-FACTORIAL HepG2 Assay for M32 Transcription Factor (Internal Marker) (AID 2282949).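 Further: background control marker of the multiplexed CIS panel rather than a real target.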 The conditions noted are these: HepG2 Attagene cis-factorial M32 reporter, mRNA; actives raise or lower the signal. The gist of the method: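 Internal background marker read-out: RT-PCR/capillary electrophoresis fluorescence of reporter transcripts from transiently transfected HepG2 cells after 24 h chemical exposure. Activity fitted bidirectionally relative to DMSO negative control.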

Experiment [3] is described as follows: ATG_M_06_CIS: Attagene CIS-FACTORIAL HepG2 Assay for M06 Transcription Factor (Internal Marker) (AID 2282950). To be noted: HepG2 Attagene CIS-FACTORIAL M06 internal marker reporter; actives raise or lower the signal. The gist of the method:
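Internal background marker within multiplexed cis-reporter HepG2 system. Cells transiently transfected, dosed 24 h; reporter mRNA measured by RT-PCR, HpaI digestion and capillary electrophoresis. Bidirectional fit relative to DMSO.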

The target of experiment [4] is Hepatocyte nuclear factor 6 (Homo sapiens) (UniProt Q9UBC0). The experiment in a line: ATG_HNF6_CIS: Attagene CIS-FACTORIAL HepG2 Assay for human Hepatocyte Nuclear Factor 6 (HNF6) (AID 2282952). The conditions noted are these: HepG2 Attagene cis-factorial HNF6 reporter transcription; actives raise or lower the signal. The gist of the method: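 Multiplexed mRNA reporter assay in transfected HepG2; 24 h dosing; RT-PCR plus capillary electrophoresis fluorescence; DMSO-referenced bidirectional curve fitting.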

A short description of experiment [5]: ATG_MRE_CIS: Attagene CIS-FACTORIAL HepG2 Assay for human Metal Responsive Element (MRE) (AID 2282954). The conditions noted are these: HepG2 MRE cis-reporter transcription, Attagene multiplex; actives raise or lower the signal. The gist of the method:
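Fluorescent reporter fragments separated by capillary electrophoresis give mRNA induction for the MRE unit after 24 h treatment of transfected HepG2 cells. Endogenous transcription-factor activity is read; DMSO serves as negative control and baseline.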

Experiment [6] in a line: ATG_PXRE_CIS: Attagene CIS-FACTORIAL HepG2 Assay for human Pregnane X Receptor Element (PXRE) (AID 2282957). To be noted: HepG2 Attagene CIS-FACTORIAL PXRE reporter, mRNA; actives raise or lower the signal. The gist of the method: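 Cells: HepG2, transiently transfected reporter units under cis promoter control. Exposure: 24 h. Detection: reporter mRNA via RT-PCR/CE fluorescence; bidirectional fitting, DMSO-referenced.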

A short description of experiment [7]: ATG_RORE_CIS: Attagene CIS-FACTORIAL HepG2 Assay for human RAR-related Orphan Receptor Element (RORE) (AID 2282959). The conditions noted are these: HepG2 Attagene cis-factorial RORE reporter, mRNA; actives raise or lower the signal. The gist of the method:
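Readout: fluorescent reporter mRNA by RT-PCR plus capillary electrophoresis, 24 h after dosing transfected HepG2 cells. Endogenous transcription factor activity on a cis promoter element is measured. Gain or loss of signal fitted against DMSO.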

Experiment [8] in a line: ATG_Sox_CIS: Attagene CIS-FACTORIAL HepG2 Assay for human SRY-box transcription factor (SOX) (AID 2282960). To be noted: HepG2 Attagene cis-factorial SOX reporter, mRNA; actives raise or lower the signal. The gist of the method: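 Read-out: fluorescent RT-PCR products of SOX1-linked reporter transcripts resolved by capillary electrophoresis, fitted bidirectionally against DMSO. Transiently transfected HepG2 cells, 24 h after chemical exposure, endogenous transcription factor activity.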

The target of experiment [9] is Transcription factor Sp1 (Homo sapiens) (UniProt P08047). The experiment in a line: ATG_Sp1_CIS: Attagene CIS-FACTORIAL HepG2 Assay for human Specificity Protein 1 (Sp1) (AID 2282961). The conditions noted are these: HepG2 Sp1 cis-reporter transcription, actives raise or lower the signal. The gist of the method: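 Read-out: fluorescence of 6-FAM-labeled, HpaI-digested RT-PCR products separated by capillary electrophoresis. HepG2 cells carried transfected cis-element reporter units and were exposed to chemicals for 24 h; gain or loss of signal fitted relative to DMSO.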

The nature of experiment [10]: ATG_SREBP_CIS: Attagene CIS-FACTORIAL HepG2 Assay for human Sterol Regulatory Element Binding (SREBP) (AID 2282962). To be noted: HepG2 Attagene cis-factorial SREBP reporter, mRNA; actives raise or lower the signal. The gist of the method: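 mRNA induction of transfected cis-promoter reporters in HepG2 cells, 24 h post-dose. Detection: RT-PCR with 6-FAM-labelled products, HpaI digest, capillary electrophoresis. DMSO served as negative control and baseline.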

The target of experiment [11] is Signal transducer and activator of transcription 3 (Homo sapiens) (UniProt P40763). The experiment in a line: ATG_STAT3_CIS: Attagene CIS-FACTORIAL HepG2 Assay for human Signal Transducer and Activator of Transcription 3 (STAT3) (AID 2282963). The conditions noted are these: HepG2, Attagene cis-factorial STAT3 reporter transcription; actives raise or lower the signal. The gist of the method: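 Values derive from bidirectional fits relative to DMSO of reporter mRNA levels, measured by RT-PCR with capillary electrophoresis, in HepG2 cells carrying transiently transfected cis-regulated reporter units and exposed 24 h.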

Experiment [12] is described as follows: ATG_TA_CIS: Attagene CIS-FACTORIAL HepG2 Assay for human TA Basal Promoter (AID 2282964). To be noted: HepG2 Attagene CIS-factorial TA basal promoter reporter; actives raise or lower the signal. The gist of the method: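 HepG2 cells transiently transfected with multiple reporter units under cis promoter elements, reporting endogenous transcription factor activity; this endpoint tracks the TA basal promoter as background control. Reporter mRNA after 24 h dosing measured by RT-PCR/capillary electrophoresis; bidirectional fits versus DMSO.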

Experiment [13] is described as follows: ATG_TCF_b_cat_CIS: Attagene CIS-FACTORIAL HepG2 Assay for human T-Cell-Factor with beta-catenin (TCF/b-cat) (AID 2282965). To be noted: HepG2 TCF/beta-catenin cis-reporter transcription, actives raise or lower the signal. The gist of the method:
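HepG2, transient MRTU transfection, cis-element-driven reporters (endogenous TFs). 24 h compound exposure. Readout: reporter mRNA by RT-PCR + 6-FAM primer extension, HpaI digest, capillary electrophoresis. Gain/loss fit vs DMSO baseline.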

Experiment [14] deals with Hypoxia-inducible factor 1-alpha (Homo sapiens) (UniProt Q16665). Kind of experiment: ATG_HIF1a_CIS: Attagene CIS-FACTORIAL HepG2 Assay for human Hypoxia Inducible Factor 1 (HIF1A) (AID 2282951). The conditions noted are these: HepG2 Attagene cis-factorial HIF1a reporter transcription; actives raise or lower the signal. The gist of the method: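 RT-PCR/capillary electrophoresis fluorescence readout of reporter transcripts from endogenous-TF-driven cis elements in transfected HepG2 cells, 24 h exposure; activity fitted in both directions against DMSO controls.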

Experiment [15] addresses Heat shock factor protein 1 (Homo sapiens) (UniProt Q00613). Kind of experiment: ATG_HSE_CIS: Attagene CIS-FACTORIAL HepG2 Assay for human Heat Shock Transcription Factor 1 (HSE) (AID 2282953). The conditions noted are these: HepG2 HSE cis-reporter, Attagene RNA transcription; actives raise or lower the signal. The gist of the method:
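HepG2 cells transfected with cis-promoter reporter units sensing endogenous transcription factor activity; reporter mRNA quantified 24 h post-dose by RT-PCR and capillary electrophoresis of 6-FAM-labelled products. Bidirectional fitting against DMSO.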

Experiment [16] addresses Paired box protein Pax-6 (Homo sapiens) (UniProt P26367). Kind of experiment: ATG_Pax6_CIS: Attagene CIS-FACTORIAL HepG2 Assay for human Paired Box 6 (PAX6) (AID 2282956). To be noted: HepG2 CIS-FACTORIAL PAX6 reporter transcription, RNA readout; actives raise or lower the signal. The gist of the method: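 Multiplexed cis-reporter HepG2 system; 24 h treatment; reporter mRNA read by RT-PCR/CE fluorescence; bidirectional fit vs DMSO.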

Experiment [17] in a line: ATG_PPRE_CIS: Attagene CIS-FACTORIAL HepG2 Assay for human Peroxisome Proliferator-activated Response Element (PPRE) (AID 2282958). To be noted: HepG2 PPRE cis-element reporter, Attagene transcription factor profiling; actives raise or lower the signal. The gist of the method: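 Read-out: fluorescent reporter mRNA fragments resolved by capillary electrophoresis after RT-PCR. HepG2 cells carried transiently transfected PPRE-driven cis reporter constructs and were dosed for 24 h; gain or loss of signal fitted relative to DMSO.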

The nature of experiment [18]: ATG_PBREM_CIS: Attagene CIS-FACTORIAL HepG2 Assay for human Phenobarbital-responsive Enhancer Module (PBREM) (AID 2282955). To be noted: HepG2 PBREM cis-reporter, Attagene multiplexed transcription; actives raise or lower the signal. The gist of the method: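 Reporter mRNA read by RT-PCR, 6-FAM primer extension, HpaI digestion and capillary electrophoresis. Transfected HepG2 cells, 24 h compound exposure. Gain or loss of signal fitted bidirectionally relative to DMSO baseline.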

The source made the active and inactive calls. How the source made its calls: active means hit-call score of the fitted dose curve at least 0.9, where 1 is the maximum; inactive means score below 0.9.

We go through eight compounds from PubChem BioAssay (EPA / NIEHS).

As a reminder, the AC50 is the concentration at which the activity in the assay is half-maximal.

Chain of Hepatocyte nuclear factor 6 (Homo sapiens) (Q9UBC0 whole entry, looked up): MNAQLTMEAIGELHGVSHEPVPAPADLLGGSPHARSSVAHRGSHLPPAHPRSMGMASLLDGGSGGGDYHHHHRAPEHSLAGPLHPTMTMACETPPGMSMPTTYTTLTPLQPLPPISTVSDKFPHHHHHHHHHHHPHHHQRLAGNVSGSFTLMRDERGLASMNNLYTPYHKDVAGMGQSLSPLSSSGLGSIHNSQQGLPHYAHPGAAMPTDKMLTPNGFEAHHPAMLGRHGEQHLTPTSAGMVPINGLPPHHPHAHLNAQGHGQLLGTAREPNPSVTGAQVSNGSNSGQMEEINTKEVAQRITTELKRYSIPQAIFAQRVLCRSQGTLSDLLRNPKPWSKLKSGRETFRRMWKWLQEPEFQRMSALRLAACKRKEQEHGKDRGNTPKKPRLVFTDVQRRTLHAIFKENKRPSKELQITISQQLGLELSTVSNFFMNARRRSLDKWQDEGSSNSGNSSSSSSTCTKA
Chain of Signal transducer and activator of transcription 3 (Homo sapiens) (P40763 whole entry, looked up): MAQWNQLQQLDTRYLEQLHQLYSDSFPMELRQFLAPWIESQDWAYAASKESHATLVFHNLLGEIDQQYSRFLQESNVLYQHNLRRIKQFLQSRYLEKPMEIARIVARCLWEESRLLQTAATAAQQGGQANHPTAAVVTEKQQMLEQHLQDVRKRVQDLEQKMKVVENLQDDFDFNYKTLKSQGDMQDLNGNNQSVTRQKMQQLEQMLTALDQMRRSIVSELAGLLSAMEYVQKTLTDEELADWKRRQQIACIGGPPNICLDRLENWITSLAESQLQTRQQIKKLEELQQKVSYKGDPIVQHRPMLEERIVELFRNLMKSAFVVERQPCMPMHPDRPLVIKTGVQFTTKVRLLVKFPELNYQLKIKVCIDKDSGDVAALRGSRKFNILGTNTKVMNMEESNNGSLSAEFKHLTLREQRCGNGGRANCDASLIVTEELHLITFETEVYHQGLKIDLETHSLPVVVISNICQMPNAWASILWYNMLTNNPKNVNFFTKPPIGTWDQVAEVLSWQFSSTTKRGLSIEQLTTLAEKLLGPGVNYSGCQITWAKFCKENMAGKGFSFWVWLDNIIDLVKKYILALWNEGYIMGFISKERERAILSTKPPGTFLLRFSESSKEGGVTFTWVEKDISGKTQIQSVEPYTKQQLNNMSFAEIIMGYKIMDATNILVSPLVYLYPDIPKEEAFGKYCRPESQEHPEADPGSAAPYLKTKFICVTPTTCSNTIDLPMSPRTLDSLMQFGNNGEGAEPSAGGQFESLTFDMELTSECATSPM
Chain of Paired box protein Pax-6 (Homo sapiens) (P26367 whole entry, looked up): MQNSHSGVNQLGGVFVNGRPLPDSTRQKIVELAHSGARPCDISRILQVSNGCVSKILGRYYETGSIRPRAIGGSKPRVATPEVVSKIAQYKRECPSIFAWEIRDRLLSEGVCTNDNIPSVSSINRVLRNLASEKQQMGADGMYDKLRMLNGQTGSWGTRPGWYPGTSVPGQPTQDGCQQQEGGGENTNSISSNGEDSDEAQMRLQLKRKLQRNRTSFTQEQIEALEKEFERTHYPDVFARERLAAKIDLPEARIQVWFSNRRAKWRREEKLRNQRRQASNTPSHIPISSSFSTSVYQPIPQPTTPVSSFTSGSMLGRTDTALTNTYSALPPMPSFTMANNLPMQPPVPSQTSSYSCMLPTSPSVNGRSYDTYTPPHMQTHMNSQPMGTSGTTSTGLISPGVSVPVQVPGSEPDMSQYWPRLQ
Chain of Transcription factor Sp1 (Homo sapiens) (P08047 whole entry, looked up): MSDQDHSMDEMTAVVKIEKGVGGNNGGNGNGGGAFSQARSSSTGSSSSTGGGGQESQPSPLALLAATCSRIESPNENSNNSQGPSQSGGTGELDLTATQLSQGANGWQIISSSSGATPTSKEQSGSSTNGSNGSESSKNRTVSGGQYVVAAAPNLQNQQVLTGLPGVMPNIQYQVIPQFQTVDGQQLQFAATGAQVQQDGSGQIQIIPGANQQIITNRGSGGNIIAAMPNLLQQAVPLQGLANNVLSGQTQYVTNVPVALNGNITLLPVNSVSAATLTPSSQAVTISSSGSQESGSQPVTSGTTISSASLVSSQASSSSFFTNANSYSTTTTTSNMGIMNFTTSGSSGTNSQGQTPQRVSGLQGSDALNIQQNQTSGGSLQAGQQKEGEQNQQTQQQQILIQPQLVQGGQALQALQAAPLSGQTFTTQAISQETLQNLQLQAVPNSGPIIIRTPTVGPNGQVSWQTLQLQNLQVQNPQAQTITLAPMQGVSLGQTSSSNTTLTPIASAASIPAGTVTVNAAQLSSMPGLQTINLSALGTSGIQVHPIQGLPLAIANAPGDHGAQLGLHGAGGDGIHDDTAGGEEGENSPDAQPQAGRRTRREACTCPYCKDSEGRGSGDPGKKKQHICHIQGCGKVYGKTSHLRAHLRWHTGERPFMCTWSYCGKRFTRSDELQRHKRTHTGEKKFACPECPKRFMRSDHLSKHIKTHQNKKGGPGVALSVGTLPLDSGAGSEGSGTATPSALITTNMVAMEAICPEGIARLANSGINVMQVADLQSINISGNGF
Chain of Heat shock factor protein 1 (Homo sapiens) (Q00613 whole entry, looked up): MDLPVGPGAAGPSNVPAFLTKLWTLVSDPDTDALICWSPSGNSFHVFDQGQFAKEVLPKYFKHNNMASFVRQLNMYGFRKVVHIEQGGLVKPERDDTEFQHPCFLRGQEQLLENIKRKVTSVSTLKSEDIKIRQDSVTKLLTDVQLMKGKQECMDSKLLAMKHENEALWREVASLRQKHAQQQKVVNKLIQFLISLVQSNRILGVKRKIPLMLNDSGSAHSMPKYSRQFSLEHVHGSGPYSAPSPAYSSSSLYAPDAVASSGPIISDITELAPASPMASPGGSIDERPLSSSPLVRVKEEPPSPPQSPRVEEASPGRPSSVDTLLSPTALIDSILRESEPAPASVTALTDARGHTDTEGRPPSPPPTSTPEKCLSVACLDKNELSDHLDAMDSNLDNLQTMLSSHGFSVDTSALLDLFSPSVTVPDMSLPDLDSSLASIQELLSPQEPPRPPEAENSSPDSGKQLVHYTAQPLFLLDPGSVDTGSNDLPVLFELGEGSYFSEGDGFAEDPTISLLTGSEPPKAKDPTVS
Chain of Hypoxia-inducible factor 1-alpha (Homo sapiens) (Q16665 whole entry, looked up): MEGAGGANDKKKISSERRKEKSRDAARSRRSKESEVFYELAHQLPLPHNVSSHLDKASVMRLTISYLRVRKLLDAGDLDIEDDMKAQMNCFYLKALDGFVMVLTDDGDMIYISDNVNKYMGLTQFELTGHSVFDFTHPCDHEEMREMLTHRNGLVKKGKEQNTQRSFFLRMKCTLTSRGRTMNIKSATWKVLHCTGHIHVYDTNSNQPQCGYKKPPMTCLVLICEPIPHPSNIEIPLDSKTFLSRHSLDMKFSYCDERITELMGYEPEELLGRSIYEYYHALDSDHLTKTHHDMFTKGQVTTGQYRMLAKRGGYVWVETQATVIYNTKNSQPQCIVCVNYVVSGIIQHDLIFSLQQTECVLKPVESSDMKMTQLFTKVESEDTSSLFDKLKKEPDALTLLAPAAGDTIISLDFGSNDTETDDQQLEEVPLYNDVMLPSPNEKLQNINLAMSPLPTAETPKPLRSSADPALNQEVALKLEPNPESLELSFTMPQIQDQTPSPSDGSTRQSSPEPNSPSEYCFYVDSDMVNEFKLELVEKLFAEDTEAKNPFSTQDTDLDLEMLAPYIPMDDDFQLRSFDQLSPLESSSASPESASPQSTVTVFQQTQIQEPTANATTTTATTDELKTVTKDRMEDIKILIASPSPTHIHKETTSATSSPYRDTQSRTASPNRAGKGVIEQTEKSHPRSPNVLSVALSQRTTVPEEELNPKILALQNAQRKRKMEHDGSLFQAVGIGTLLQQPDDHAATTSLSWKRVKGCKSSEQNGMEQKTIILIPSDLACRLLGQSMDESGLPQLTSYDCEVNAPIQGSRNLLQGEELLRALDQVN

Regarding `CCCC[n+]1ccccc1`, the compound was called inactive in experiment [1], in [2], in experiment [3], in experiment [4], in experiment [5] and in experiment [6]. For the same compound, the compound was classed as inactive in experiment [7], in [8], in experiment [9], in [10], in experiment [11] and in experiment [12]. Besides, the outcome in experiment [13] was inactive.

`O=C1C(c2[nH]c3ccc(S(=O)(=O)O)cc3c2O)=Nc2ccc(S(=O)(=O)O)cc21`: the compound was called inactive in experiment [1], in experiment [2], in experiment [3], in experiment [14], in [4] and in experiment [15]. The compound was classed as inactive in experiment [5], in experiment [16], in [6], in [17], in experiment [7] and in [8]. The result in experiment [10], in experiment [11], in experiment [12] and in experiment [13] was inactive.

Turning to `C=C(C)C1CCC(C)CC1O` (configuration not stated), the call in experiment [1], in experiment [2], in experiment [3], in experiment [14], in experiment [4] and in experiment [15] was inactive. The compound was classed as inactive in [5], in [16], in experiment [6], in [7], in experiment [8] and in [9]. In addition, the compound was called inactive in [10], in [11] and in experiment [12].

Turning to `CCN(CC)CCOC(=O)c1ccc(N)cc1`, the outcome in experiment [1], in experiment [3], in [4], in [15], in [5] and in [18] was inactive. In addition, the result in [16], in experiment [7], in [8], in experiment [9], in [10] and in experiment [12] was inactive. Further, the AC50 in experiment [6] was 45.9 µM (active).

With `CC(C)=CCCC(C)=CCCC(C)=CCO`, the result in experiment [1], in experiment [2], in [3], in experiment [4], in experiment [15] and in experiment [5] was inactive. Moreover, the result in experiment [18], in experiment [17], in experiment [7], in [8], in experiment [11] and in [12] was inactive. Moreover, the result in [13] was inactive. In addition, the AC50 in experiment [6] was 4.26 µM (active); in experiment [10] it was 41.4 µM (active).

Turning to `CCCCCNCCCCC`, the call in experiment [1], in experiment [3], in [14], in experiment [4], in experiment [15] and in [18] was inactive. The result in [17], in experiment [7], in experiment [8], in experiment [9], in experiment [10] and in experiment [11] was inactive. Further, the call in experiment [12] and in [13] was inactive. For the same compound, the AC50 in experiment [6] is 59.4 µM (active).

On to `CC(C)[C@@H]1CC[C@@H](C)CC1=O`, for which the result in experiment [2], in experiment [3], in experiment [4], in experiment [15], in [5] and in [16] was inactive. For the same compound, the result in experiment [6], in experiment [7], in [8], in experiment [9], in experiment [10] and in experiment [11] was inactive. Also, the compound was classed as inactive in experiment [12] and in experiment [13]. Also, the AC50 in experiment [14] was 38.4 µM (active).

`NCCCCCCN`: the outcome in experiment [1], in experiment [2], in [3], in experiment [14], in experiment [4] and in experiment [15] was inactive. Besides, the outcome in [5], in experiment [16], in [6], in [17], in experiment [7] and in experiment [8] was inactive. In addition, the result in [9], in [10] and in experiment [12] was inactive.
